Measured values reported in PubChem BioAssay AID1159580 (chemical genetic matrix, 2015).
Hit rate of the full screen: of about 5,500 compounds, about 2,000 (36%) were called active. Not shown: some 18% with an inconclusive outcome. Rule as the data show it: active = normalized growth mostly below about 0.91 (no sharp cut-off); inconclusive = no clear call, values can overlap the other calls; inactive = mostly above about 0.92. Some of the results follow.

Experiment: chemical genetic growth profiling, strain panel (AID 1159580);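 also: tested at 20 µM; growth read once vehicle control cultures reached saturation at 30 °C; 1 = growth at the plate median or of vehicle wells; lower values mean less growth of the strain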
Conditions: S. cerevisiae deletion strains, growth OD

Measured: normalized growth

O=C(O)P(=O)(O)O
active: locus YKR001C, strain vps1, stronger effect = lower value 0.894 | locus YMR307W, strain GAS1, stronger effect = lower value 0.443
inactive: locus YJR066W, strain TOR1, stronger effect = lower value 0.982 | locus YJR075W, strain HOC1, stronger effect = lower value 0.926 | locus YKL009W, strain mrt4, stronger effect = lower value 0.931 | locus YKL068W, stronger effect = lower value 0.969 | locus YKL085W, strain MDH1 (second series), stronger effect = lower value 0.96 | locus YKL085W, strain MDH1, stronger effect = lower value 0.96 | locus YKL160W, strain elf1, stronger effect = lower value 0.995 | locus YKL190W, strain CNB1, stronger effect = lower value 0.981 | locus YKR026C, strain gcn3, stronger effect = lower value 0.977 | locus YKR091W, strain srl3, stronger effect = lower value 0.986 | locus YLL001W, strain dnm1, stronger effect = lower value 0.991 | locus YLL026W, stronger effect = lower value 1 | locus YLL041C, strain sdh2, stronger effect = lower value 0.989 | locus YLR027C, strain aat2, stronger effect = lower value 0.974 | locus YLR039C, strain RIC1, stronger effect = lower value 0.855 | locus YLR058C, strain SHM2, stronger effect = lower value 0.97 | locus YLR102C, strain apc9, stronger effect = lower value 0.977 | locus YLR113W, strain HOG1, stronger effect = lower value 1.07 | locus YLR221C, strain rsa3, stronger effect = lower value 0.975 | locus YLR258W, strain gsy2, stronger effect = lower value 1 | locus YLR262C, strain YPT6 (second series), stronger effect = lower value 0.967 | locus YLR262C, strain YPT6, stronger effect = lower value 0.842 | locus YLR268W, strain sec22, stronger effect = lower value 0.949 | locus YLR320W, strain mms22, stronger effect = lower value 0.967 | locus YLR330W, strain CHS5, stronger effect = lower value 0.957 | locus YLR342W, strain FKS1 (second series), stronger effect = lower value 0.897 | locus YLR342W, strain FKS1, stronger effect = lower value 0.981 | locus YLR357W, strain rsc2, stronger effect = lower value 0.972 | locus YLR370C, strain arc18, stronger effect = lower value 0.995 | locus YLR371W, strain rom2, stronger effect = lower value 0.982 | locus YLR384C, strain iki3, stronger effect = lower value 1 | locus YLR418C, strain cdc73, stronger effect = lower value 0.91 | locus YML016C, strain PPZ1, stronger effect = lower value 0.984 | locus YML032C, strain rad52, stronger effect = lower value 0.977 | locus YML120C, strain ndi1, stronger effect = lower value 0.98 | locus YML124C, strain tub3, stronger effect = lower value 0.981 | locus YMR058W, strain fet3, stronger effect = lower value 0.983 | locus YMR078C, strain ctf18, stronger effect = lower value 0.956 | locus YMR125W, strain sto1, stronger effect = lower value 0.986 | locus YMR129W, stronger effect = lower value 0.984 | locus YMR205C, strain PFK2, stronger effect = lower value 0.975 | locus YMR223W, strain ubp8, stronger effect = lower value 0.95 | locus YMR231W, strain pep5, stronger effect = lower value 0.993 | locus YMR263W, strain SAP30, stronger effect = lower value 0.938 | locus YNL067W, strain RPL9B, stronger effect = lower value 0.923 | locus YNL071W, strain lat1, stronger effect = lower value 0.99 | locus YNL128W, strain TEP1, stronger effect = lower value 0.925 | locus YNL153C, strain GIM3, stronger effect = lower value 0.968 | locus YNL183C, strain NPR1, stronger effect = lower value 0.975 | locus YNL209W, strain ssb2, stronger effect = lower value 0.983 | locus YNL233W, strain BNI4, stronger effect = lower value 0.923 | locus YNL248C, strain rpa49, stronger effect = lower value 0.981 | locus YNL250W, strain rad50, stronger effect = lower value 0.956 | locus YNL271C, strain bni1, stronger effect = lower value 0.966 | locus YNL298W, strain CLA4, stronger effect = lower value 0.976 | locus YNL307C, strain MCK1, stronger effect = lower value 0.962 | locus YNL322C, strain KRE1 (second series), stronger effect = lower value 0.981 | locus YNL322C, strain KRE1, stronger effect = lower value 0.974 | locus YNR049C, strain mso1, stronger effect = lower value 0.987 | locus YNR052C, strain pop2, stronger effect = lower value 0.971 | locus YOL012C, strain htz1 0.927 | locus YOL147C, strain pex11, stronger effect = lower value 0.976 | locus YOR001W, strain rrp6, stronger effect = lower value 0.981 | locus YOR061W, strain CKA2, stronger effect = lower value 0.98 | locus YOR069W, strain VPS5, stronger effect = lower value 0.986 | locus YOR070C, strain gyp1, stronger effect = lower value 0.988 | locus YOR080W, strain dia2, stronger effect = lower value 0.987 | locus YOR083W, strain WHI5, stronger effect = lower value 0.995 | locus YOR106W, strain vam3, stronger effect = lower value 0.983 | locus YOR136W, strain idh2, stronger effect = lower value 0.968 | locus YOR144C, strain elg1, stronger effect = lower value 0.977 | locus YOR184W, strain ser1, stronger effect = lower value 0.941 | locus YOR231W, strain MKK1, stronger effect = lower value 1.04 | locus YOR265W, strain rbl2, stronger effect = lower value 0.996 | locus YOR270C, strain vph1, stronger effect = lower value 0.961 | locus YOR290C, strain snf2, stronger effect = lower value 0.997 | locus YOR316C, strain cot1, stronger effect = lower value 0.974 | locus YPL051W, strain arl3, stronger effect = lower value 1.01 | locus YPL055C, strain LGE1, stronger effect = lower value 0.948 | locus YPL078C, strain atp4, stronger effect = lower value 1 | locus YPL106C, strain sse1, stronger effect = lower value 0.978 | locus YPL240C, strain hsp82, stronger effect = lower value 0.985 | locus YPL241C, strain CIN2, stronger effect = lower value 0.986 | locus YPL256C, strain CLN2, stronger effect = lower value 1.07 | locus YPR119W, strain clb2, stronger effect = lower value 0.963 | locus YPR141C, strain kar3, stronger effect = lower value 0.958 | locus YPR163C, strain tif3, stronger effect = lower value 0.989 | locus YPR167C, strain met16, stronger effect = lower value 0.963 | strain wtn01, stronger effect = lower value 0.964
